Experimental data reported in the supplement of paper PMC10981050.
“And” between values parts separate entries of the source, which are not always exact repeats. Identical values can stand only once. Counter-ions that a name gives are not always drawn.

Columns and labels:
Experiment in all cases: cell viability relative to vehicle control; higher = less cytotoxic
Settings in all cases: 10 µM
K562 = test system: K562
How it was run: (§1)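 Each screen used CRISPR-edited mutant and wild-type clones from four leukaemia lines. Compounds were acoustically dispensed at a single 10 µM dose, and CellTiter-Glo luminescence was read after 48 h with the supernatant first removed. Viability was analysed in Genedata Screener and given as percent of the on-plate vehicle control.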

MARIMO = test system: MARIMO
How it was run: as §1

MOLM14 = test system: MOLM14
How it was run: as §1

OCI-AML2 = test system: OCI-AML2
How it was run: as §1

SMILES | cell viability (K562; SRSF2 genotype: SRSF2 P95H/wt) | cell viability (K562; SRSF2 genotype: SRSF2 wt/wt) | cell viability (MARIMO; SRSF2 genotype: SRSF2 P95H/wt) | cell viability (MARIMO; SRSF2 genotype: SRSF2 wt/wt) | cell viability (MOLM14; SRSF2 genotype: SRSF2 P95H/wt) | cell viability (MOLM14; SRSF2 genotype: SRSF2 wt/wt) | cell viability (OCI-AML2; SRSF2 genotype: P95H/wt) | cell viability (OCI-AML2; SRSF2 genotype: wt/wt)
C[S+](CC[C@H](N)C(=O)[O-])C[C@H]1O[C@@H](n2cnc3c(N)ncnc32)[C@H](O)[C@@H]1O (some centres undefined) [Ademetionine disulfate tosylate] | 105% and 97.3% | 103% | 102% | 110% | 112% | 115% | 117% | 110%
Cc1cc(C)nc(NC(=S)N2CCN(Cc3ccc(C(F)(F)F)cc3)CC2)c1 | 71.2% and 80.6% | 73.2% | 67.4% | 64.5% | 77.3% | 86.6% | 37.8% | 54%
Nc1ccc(Cl)cc1C(=O)C(F)(F)F [4-Chloro-2-(trifluoroacetyl)aniline hydrochl] | 106% and 98.3% | 112% | 101% | 99.5% | 105% | 109% | 105% | 115%
CC(C)Cn1cnc2c(N)nc3ccccc3c21 [Imiquimod] | 80.9% and 85.2% | 77.2% | 78.5% | 92.4% | 78.1% | 84.8% | 85.9% | 85.4%
C[C@@H]1CC[C@@]2(OC1)O[C@H]1C[C@H]3[C@@H]4CC=C5C[C@@H](O[C@@H]6O[C@H](CO)[C@@H](O)[C@H](O)[C@H]6O)CC[C@]5(C)[C@H]4CC[C@]3(C)[C@H]1[C@@H]2C [Trillin] | 87.5% and 97.2% | 94% | 76.7% | 78.7% | 84.5% | 93.2% | 88.3% | 98.5%
CCCNC(=O)c1cn2ncnc(Nc3cc(C(=O)NC4CC4)ccc3C)c2c1C | 90.9% and 95.7% | 93.3% | 99.5% | 101% | 91.8% | 95.8% | 91.3% | 95.9%
C[C@@H](Oc1ccc2[nH]nc(/C=C/c3cnn(CCO)c3)c2c1)c1c(Cl)cncc1Cl | 36.1% and 35.5% | 30.1% | 6.39% | 5.47% | 0.8% | 0.16% | 0.48% | 4.14%
CC(=O)N[C@@H](CC(C)C)C(=O)N[C@@H](CC(C)C)C(=O)N[C@H](C=O)CCCNC(=N)N [Leupeptin Hemisulfate] | 94.1% and 83.4% | 86.2% | 90.8% | 97.3% | 85.8% | 90.1% | 97.4% | 97.7%
CC1(C)O[C@@H]2C[C@H]3[C@@H]4C[C@H](F)C5=CC(=O)C=C[C@]5(C)[C@@]4(F)[C@@H](O)C[C@]3(C)[C@]2(C(=O)CO)O1 [Fluocinolone acetonide (Flucort-N)] | 95% and 96% | 92.6% | 98.3% | 104% | 95.6% | 91.6% | 100% | 109%
CC#Cc1cncc(-c2ccc3c(c2)C2(N=C(C)C(N)=N2)C2(CCC(OC)CC2)C3)c1 (centres undefined) | 108% and 98.5% | 107% | 100% | 103% | 98% | 98.9% | 88.8% | 93.1%
S=C(NCc1ccc2c(c1)OCO2)N1CCN(c2ncnc3c2oc2ccccc23)CC1 [Amuvatinib (MP-470)] | 62.3% and 74.9% | 64.2% | 50.3% | 41.5% | 68.2% | 76.4% | 28% | 42.5%
S=C(N/N=C1/CCCc2cccnc21)N1CCN(c2ccccn2)CC1 | 16.2% and 6.78% | 26.6% | 28% | 25.2% | 22.1% | 13.9% | 22.8% | 30.5%
CN1CCC[C@H]1c1cccnc1 [nicotine ditartrate] | 101% and 97.3% | 97.6% | 105% | 117% | 99.1% | 101% | 95.6% | 106%
CCOC(=O)[C@H](CCc1ccccc1)N[C@@H](C)C(=O)N(CC(=O)O)C1Cc2ccccc2C1 [Delapril Hydrochloride] | 100% and 97.5% | 95.8% | 91% | 100% | 86.3% | 90.7% | 94% | 91.6%
Cc1ccc(O)c(O)c1 [4-Methylcatechol] | 94.8% and 90.4% | 98.3% | 61.1% | 89.5% | 75.4% | 85.3% | 94% | 90.9%
O=S(=O)(c1ccccc1)N(CC(F)(F)F)c1ccc(C(O)(C(F)(F)F)C(F)(F)F)cc1 | 74.6% and 72.6% | 72.3% | 67.8% | 70.4% | 62.3% | 65.2% | 67.5% | 70.7%
CN(C)c1nc(N(C)C)nc(N(C)C)n1 [Altretamine (Hexalen)] | 99.3% and 102% | 99.7% | 97.3% | 95.2% | 94% | 98.5% | 99.7% | 98.4%
CC(=N)NCc1cccc(CN)c1 | 103% and 97.3% | 91.8% | 96.3% | 100% | 95.6% | 97.8% | 95.4% | 101%
Cc1ccc([C@@H]2O[C@H](CO)[C@@H](O)[C@H](O)[C@H]2O)cc1Cc1ccc(-c2ccc(F)cc2)s1 [Canagliflozin] | 93.4% and 99.1% | 99.7% | 99% | 90.3% | 102% | 102% | 102% | 97.1%
CC1=CC(=O)CC(C)(C)C1(O)/C=C/C(C)=C\C(=O)O (centres undefined) [Abscisic Acid (Dormin)] | 102% and 99.2% | 98.1% | 101% | 110% | 104% | 101% | 105% | 102%
COc1ccc(-c2cc3c(C)nc(N)nc3n([C@H]3CC[C@H](OCCO)CC3)c2=O)cn1 | 40.2% and 40.4% | 39.5% | 32.4% | 27.5% | 22.9% | 23.3% | 1.55% | 8.86%
COc1cc2c(Oc3ccc(NC(=O)C4(C(=O)Nc5ccc(F)cc5)CC4)cc3F)ccnc2cc1OCCCN1CCOCC1 | 0.8% and 0.64% | 0.55% | 17.8% | 12.1% | 0.21% | 0.34% | 0.22% | 1.03%

SMILES | cell viability (K562; SRSF2 genotype: SRSF2 P95H/wt) | cell viability (K562; SRSF2 genotype: SRSF2 wt/wt) | cell viability (MARIMO; SRSF2 genotype: SRSF2 P95H/wt) | cell viability (MARIMO; SRSF2 genotype: SRSF2 wt/wt) | cell viability (MOLM14; SRSF2 genotype: SRSF2 P95H/wt) | cell viability (MOLM14; SRSF2 genotype: SRSF2 wt/wt) | cell viability (OCI-AML2; SRSF2 genotype: P95H/wt) | cell viability (OCI-AML2; SRSF2 genotype: wt/wt)
COc1ccc(S(=O)(=O)N(CCO)c2ccccc2CN(C)C/C=C/c2ccc(Cl)cc2)cc1 [KN-93 Phosphate] | 38.5% and 44% | 51.6% | 33.5% | 27.9% | 45.5% | 41.8% | 35.6% | 33.4%
CC(=O)N1CCN(c2ccc(NC(=O)Cc3cnc(-c4ccnc(F)c4)c(C)c3)nc2)CC1 | 88.7% and 84.8% | 82.3% | 85.7% | 97.8% | 80.4% | 86.7% | 91.1% | 94.6%
COCCc1ccc(OCC(O)CNC(C)C)cc1 (centres undefined) [Metoprolol tartrate] | 107% and 106% | 106% | 102% | 104% | 104% | 105% | 106% | 106%
NC(=O)c1cnc(N[C@@H]2CCCC[C@@H]2N)nc1Nc1cccc(-n2nccn2)c1 | 16.9% and 18.1% | 15.9% | 16% | 12.6% | 2.43% | 1.83% | 0.51% | 3.84%
CC(C)CC(=O)Nc1n[nH]c2c1CN(C(=O)C1CCN(C)CC1)C2(C)C | 37.5% and 39.7% | 38.4% | 15.8% | 6.67% | 2.48% | 1.14% | 8.45% | 17.8%
CC1(C)Cc2c(sc(NC(=O)c3ccn[nH]3)c2C(N)=O)C(C)(C)O1 | 103% and 101% | 109% | 96.6% | 93.3% | 110% | 102% | 101% | 104%
NC(=O)c1cccc2[nH]c(-c3ccc(C4CCCN4)cc3F)nc12 (centres undefined) | 94.1% and 89.6% | 80.1% | 72.9% | 80.5% | 47.7% | 33% | 47.9% | 54.3%
Cc1cc(Nc2ncc3c(n2)N(C)C(=O)N(c2cc(NC(=O)c4cccc(C(F)(F)F)c4)ccc2C)C3)n(C)n1 [Pluripotin (SC1)] | 35.1% and 35.2% | 30.4% | 22.1% | 21.8% | 7.16% | 7.23% | 12.7% | 20.3%
Oc1cc(O)c2c(c1)OC(c1ccc(O)c(O)c1)C(O)C2 (single isomer, unassigned; (+)) [(+)-Catechin hydrate] | 103% and 94.1% | 103% | 106% | 103% | 104% | 104% | 104% | 108%
CN1CCN(CCOc2cc(OC3CCOCC3)c3c(Nc4c(Cl)ccc5c4OCO5)ncnc3c2)CC1 [Saracatinib (AZD0530)] | 7.73% and 16.1% | 9.65% | 97.1% | 107% | 50.3% | 55.9% | 73.4% | 63.4%
CC(C)S(=O)(=O)c1ccc2nccc(Nc3ccc4scnc4c3)c2c1 | 60.2% and 78.2% | 63.7% | 101% | 108% | 75.2% | 78.2% | 83.2% | 88.5%
COc1cc(N2CCC(N3CCN(C)CC3)CC2)ccc1Nc1ncnc(Nc2ccccc2S(=O)(=O)C(C)C)n1 | 84.8% and 91% | 80.8% | 56.7% | 48.3% | 28.4% | 31.1% | 12.6% | 21.9%
COCCCN1CCC(NC(=O)c2cc(Cl)c(N)c3c2OCC3)CC1 [Prucalopride] | 86.4% and 82% | 81.5% | 85.9% | 91.6% | 87.3% | 88.9% | 80.5% | 88.7%
CC(C)(C)C(=O)Nc1ccc2c(c1)C(=O)C(=O)c1ccccc1-2 [SF1670 (PTEN inhibitor)] | 84.3% and 70.9% | 56.8% | 2.56% | 70.5% | 88.4% | 39.2% | 65.8% | 76.2%
NCc1c[nH]c(=S)n1[C@H]1CCc2c(F)cc(F)cc2C1 [Nepicastat hydrochloride] | 100% and 97.2% | 96.6% | 92.2% | 97.4% | 88.4% | 101% | 101% | 103%
N=C(N)NC(=O)c1nc(Cl)c(N)nc1N [Amiloride HCl] | 88.4% and 98.5% | 92.9% | 99.3% | 96.2% | 72.8% | 86.7% | 85.8% | 84.7%
COc1cc2c(cc1OC)-c1cc3ccc(OC)c(OC)c3c[n+]1CC2 [Palmatine] | 80.5% and 88.6% | 90.2% | 92.6% | 92% | 93.5% | 90.9% | 88.8% | 78.7%
C[C@@H](Nc1cc(F)cc(F)c1)c1cc(C(=O)N(C)C)cc2c(=O)cc(N3CCOCC3)oc12 | 87% and 91.9% | 85.5% | 52% | 47.3% | 42.3% | 51.1% | 25.5% | 37.4%
Cc1cc(C)c(S(=O)(=O)n2cc(C)cc2C)c(C)c1 | 90.6% and 98.6% | 95.1% | 90.8% | 88.4% | 84.7% | 92.2% | 99.7% | 102%
CC(C)(C)NC(=O)N[C@H](C(=O)N1C[C@H]2[C@@H]([C@H]1C(=O)NC(CC1CCC1)C(=O)C(N)=O)C2(C)C)C(C)(C)C (some centres undefined) [Boceprevir] | 85.6% and 87.6% | 84.2% | 71.3% | 73.2% | 91.1% | 84.3% | 84% | 88.9%
N#C[C@@H]1C[C@@H]2C[C@@H]2N1C(=O)[C@@H](N)C12CC3CC(CC(O)(C3)C1)C2 | 107% and 99.7% | 107% | 97.6% | 88.9% | 96.7% | 99.5% | 96.6% | 108%
